According to article PMC5540273 (PLoS ONE, 2017):

System: ACVR1B
Details: concentration: 1 μM,replicates: in singlicate; n = 1
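Note: KINOMEscan kinase panel screen.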

| Compound | %Inh |
| --- | --- |
| CN(c1ccc2c(c1)nc(NCc1ccc(F)cc1)n2C)c1ccnc(Nc2ccc(CS(C)(=O)=O)cc2)n1.Cl [GW813244] | 3% |
| Cn1ccc2ncnc(Oc3ccc(NC(=O)Nc4cnn(C(C)(C)C)c4)c(Cl)c3)c21 | 2% |
| O=C(Nc1cccc(C(F)(F)F)c1)c1cccc(Oc2ccc3nccn3n2)c1 | 0% |
| COc1cc2ncn(-c3cc(OCC4CCCCC4)c(C(N)=O)s3)c2cc1OC [GSK204559] | 0% |
| Cc1n[nH]c2cc(Nc3ccnc(Nc4cccc(CN5CCOCC5)c4)n3)ccc12 [GW682569] | 36% |
| CS(=O)c1ccc(-c2coc3ccc(-c4n[nH]c(=O)o4)cc23)cc1 (centres unmarked) | 14% |
| Cl.Cl.NC[C@H](CC1CCCCC1)NC(=O)c1ccc(-c2ccnc3[nH]ccc23)s1 [GSK1581428] | 0% |
| Cl.c1ccc(Oc2ccc(Nc3ccnc4cc(-c5ccc(CN6CCNCC6)o5)ccc34)cc2)nc1 [GW567142] | 0% |
| O=C(Nc1cccc(Oc2ccc3nccn3n2)c1)Nc1cccc(C(F)(F)F)c1 | 0% |
| Cc1nnc(-c2ccc3occ(-c4ccc(S(C)=O)cc4)c3n2)o1 (centres unmarked) | 0% |
| Cc1ccc(C(=O)Nc2ccc(Oc3ccc4nc(NC(=O)C5CC5)cn4c3)c(F)c2)c(=O)n1-c1ccccc1 | 0% |
| C[C@@H](Oc1cc(-n2cnc3cc(-c4cnn(C)c4)ccc32)sc1C(N)=O)c1ccccc1Cl [GSK580432] | 0% |
| CCN1CCN(CCCC(=O)Nc2n[nH]c3nc(-c4ccc(O)cc4)c(Br)cc23)CC1 [SB-731579] | 0% |
| COC(=O)c1cccc(NC(=O)NC2CCN(c3ccnc(Nc4cc(OC)c(OC)c(OC)c4)n3)C2)c1 (centres unmarked) [GSK1379767] | 0% |
| CS(=O)(=O)Nc1ccc(-c2ccnc3[nH]ccc23)cc1 [GSK993273] | 0% |
| CCOC(=O)N1CCC(n2cnc(-c3ccc(F)cc3)c2-c2ccnc(N)n2)CC1 [SB-219952] | 33% |
| CN1CCN(CCCNc2nccc(-c3c(-c4ccc(F)cc4)nn4cc(C(N)=O)ccc34)n2)CC1 [GW622475] | 94.9% |
| Cl.Nc1n[nH]c2cc(-c3ccccn3)ccc12 [GSK2189892] | 0% |
| CC(=O)c1c(-c2ccncc2)[nH]c(-c2ccncc2)c1C [GW493036] | 0% |

| Compound | %Inh |
| --- | --- |
| CS(=O)(=O)c1cccc(CNc2nc(Nc3ccc4c(c3)[C@@H]3C[C@@H]4CNC3=O)ncc2C(F)(F)F)c1 | 0% |
| CNC(=O)c1ccccc1Nc1nc(Nc2cccc(CS(C)(=O)=O)c2)ncc1C.O=CO [GSK1520489] | 71% |
| Cn1cc(-c2cccc3c(N)c(C(N)=O)nnc23)cn1 | 28% |
| Cn1ccc2ncnc(Oc3ccc(NC(=O)Nc4cccc(C(F)(F)F)c4)c(F)c3)c21 | 0% |
| Nc1nccc(-c2ccc3c(N)n[nH]c3c2)n1 [GSK1034945] | 0% |
| COc1cccc(C2=C(Nc3cccc(Cl)c3)C(=O)NC2=O)c1 [SB-341556] | 0% |
| CCn1c(-c2nonc2N)nc2cncc(CNC3CCNCC3)c21.Cl [SB-747651] | 0% |
| Cn1ccc2ncnc(Oc3ccc(NC(=O)Nc4cncc(C(F)(F)F)c4)c(Cl)c3)c21 | 0% |
| C[C@@H]1CCN(C(=O)N2CCCC2)C[C@@H]1N(C)c1ncnc2[nH]ccc12 | 1% |
| CC(C)S(=O)(=O)N1CCN(Cc2ccc3c(c2)nc(NC(=O)c2ccsc2)n3C[C@H](O)c2ccccc2)CC1 [GW635815] | 15% |
| C[C@@H]1CNc2c(sc3ccc4nc(-c5ccc(O)cc5)ccc4c23)C(=O)N1 | 22% |
| c1ccc(Oc2ccc(Nc3ccnc4ccc(-c5ccccn5)cc34)cc2)cc1 [GW407034] | 0% |
| Cn1ccc2ncnc(Oc3ccc(NC(=O)Nc4ccnc(C(F)(F)F)c4)c(Cl)c3)c21 | 0% |
| CC(=O)Nc1ccc(-c2cc3ncnc(SCC(=O)O)c3s2)cc1 | 2% |
| COc1cccc(OC)c1C(=O)Nc1cccc(-c2nn3ccccc3c2-c2ccnc(Nc3cccc(F)c3)n2)c1 [GSK361065] | 15% |
| COC(=O)c1cccc(NC(=O)NC2CCN(c3ccnc(NCc4ccc(F)cc4)n3)CC2)c1 [GSK1379860] | 0% |
| CCn1c(-c2nonc2N)nc2cncc(Br)c21 [SB-738004] | 30% |
| Cc1ccc(CC(=O)N2CCc3cc(-c4cn(C)c5ncnc(N)c45)ccc32)cc1 [GSK2634758] | 20% |

System: ACVR1
Details: concentration: 1 μM,replicates: in singlicate; n = 1

| Compound | %Inh |
| --- | --- |
| CN(c1ccc2c(c1)nc(NCc1ccc(F)cc1)n2C)c1ccnc(Nc2ccc(CS(C)(=O)=O)cc2)n1.Cl [GW813244] | 17% |
| Cn1ccc2ncnc(Oc3ccc(NC(=O)Nc4cnn(C(C)(C)C)c4)c(Cl)c3)c21 | 0% |
| O=C(Nc1cccc(C(F)(F)F)c1)c1cccc(Oc2ccc3nccn3n2)c1 | 0% |
| COc1cc2ncn(-c3cc(OCC4CCCCC4)c(C(N)=O)s3)c2cc1OC [GSK204559] | 5% |
| Cc1n[nH]c2cc(Nc3ccnc(Nc4cccc(CN5CCOCC5)c4)n3)ccc12 [GW682569] | 85% |
| CS(=O)c1ccc(-c2coc3ccc(-c4n[nH]c(=O)o4)cc23)cc1 (centres unmarked) | 0% |
| Cl.Cl.NC[C@H](CC1CCCCC1)NC(=O)c1ccc(-c2ccnc3[nH]ccc23)s1 [GSK1581428] | 5% |
| Cl.c1ccc(Oc2ccc(Nc3ccnc4cc(-c5ccc(CN6CCNCC6)o5)ccc34)cc2)nc1 [GW567142] | 0% |
| O=C(Nc1cccc(Oc2ccc3nccn3n2)c1)Nc1cccc(C(F)(F)F)c1 | 0% |
| Cc1nnc(-c2ccc3occ(-c4ccc(S(C)=O)cc4)c3n2)o1 (centres unmarked) | 0% |
| Cc1ccc(C(=O)Nc2ccc(Oc3ccc4nc(NC(=O)C5CC5)cn4c3)c(F)c2)c(=O)n1-c1ccccc1 | 0% |
| C[C@@H](Oc1cc(-n2cnc3cc(-c4cnn(C)c4)ccc32)sc1C(N)=O)c1ccccc1Cl [GSK580432] | 0% |
| CCN1CCN(CCCC(=O)Nc2n[nH]c3nc(-c4ccc(O)cc4)c(Br)cc23)CC1 [SB-731579] | 78% |
| COC(=O)c1cccc(NC(=O)NC2CCN(c3ccnc(Nc4cc(OC)c(OC)c(OC)c4)n3)C2)c1 (centres unmarked) [GSK1379767] | 33% |
| CS(=O)(=O)Nc1ccc(-c2ccnc3[nH]ccc23)cc1 [GSK993273] | 3% |
| CCOC(=O)N1CCC(n2cnc(-c3ccc(F)cc3)c2-c2ccnc(N)n2)CC1 [SB-219952] | 28% |
| CN1CCN(CCCNc2nccc(-c3c(-c4ccc(F)cc4)nn4cc(C(N)=O)ccc34)n2)CC1 [GW622475] | 90.6% |
| Cl.Nc1n[nH]c2cc(-c3ccccn3)ccc12 [GSK2189892] | 10% |
| CC(=O)c1c(-c2ccncc2)[nH]c(-c2ccncc2)c1C [GW493036] | 7% |

| Compound | %Inh |
| --- | --- |
| CS(=O)(=O)c1cccc(CNc2nc(Nc3ccc4c(c3)[C@@H]3C[C@@H]4CNC3=O)ncc2C(F)(F)F)c1 | 0% |
| CNC(=O)c1ccccc1Nc1nc(Nc2cccc(CS(C)(=O)=O)c2)ncc1C.O=CO [GSK1520489] | 76% |
| Cn1cc(-c2cccc3c(N)c(C(N)=O)nnc23)cn1 | 63% |
| Cn1ccc2ncnc(Oc3ccc(NC(=O)Nc4cccc(C(F)(F)F)c4)c(F)c3)c21 | 0% |
| Nc1nccc(-c2ccc3c(N)n[nH]c3c2)n1 [GSK1034945] | 0% |
| COc1cccc(C2=C(Nc3cccc(Cl)c3)C(=O)NC2=O)c1 [SB-341556] | 65% |
| CCn1c(-c2nonc2N)nc2cncc(CNC3CCNCC3)c21.Cl [SB-747651] | 8% |
| Cn1ccc2ncnc(Oc3ccc(NC(=O)Nc4cncc(C(F)(F)F)c4)c(Cl)c3)c21 | 0% |
| C[C@@H]1CCN(C(=O)N2CCCC2)C[C@@H]1N(C)c1ncnc2[nH]ccc12 | 0% |
| CC(C)S(=O)(=O)N1CCN(Cc2ccc3c(c2)nc(NC(=O)c2ccsc2)n3C[C@H](O)c2ccccc2)CC1 [GW635815] | 0% |
| C[C@@H]1CNc2c(sc3ccc4nc(-c5ccc(O)cc5)ccc4c23)C(=O)N1 | 11% |
| c1ccc(Oc2ccc(Nc3ccnc4ccc(-c5ccccn5)cc34)cc2)cc1 [GW407034] | 5% |
| Cn1ccc2ncnc(Oc3ccc(NC(=O)Nc4ccnc(C(F)(F)F)c4)c(Cl)c3)c21 | 11% |
| CC(=O)Nc1ccc(-c2cc3ncnc(SCC(=O)O)c3s2)cc1 | 0% |
| COc1cccc(OC)c1C(=O)Nc1cccc(-c2nn3ccccc3c2-c2ccnc(Nc3cccc(F)c3)n2)c1 [GSK361065] | 17% |
| COC(=O)c1cccc(NC(=O)NC2CCN(c3ccnc(NCc4ccc(F)cc4)n3)CC2)c1 [GSK1379860] | 0% |
| CCn1c(-c2nonc2N)nc2cncc(Br)c21 [SB-738004] | 0% |
| Cc1ccc(CC(=O)N2CCc3cc(-c4cn(C)c5ncnc(N)c45)ccc32)cc1 [GSK2634758] | 0% |
